# Assay results taken from PubChem BioAssay (NCI).
# This is part of a sample that, as a whole, favours compounds with a hit. Of some 83,000 tested, about 20% had one in any assay.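 96-well plates, one dose, 48 hours. Percent growth reported; active if below 10.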 Values without a mark were called inactive. Calls of active or inactive are those of the source.
# Experiments:
# Assay in all cases: NCI-60 one-dose screen, 48 h (100 = growth as untreated, 0 = no growth, -100 = all killed)
# Details in all cases: 10 µM unless noted
# [1] = tested on: SK-MEL-2 melanoma
# [2] = tested on: EKVX NSCLC
# [3] = tested on: SN12C renal
# [4] = tested on: UO-31 renal
# [5] = tested on: TK-10 renal
# [6] = tested on: ACHN renal
# [7] = tested on: CAKI-1 renal
# [8] = tested on: A498 renal
# [9] = tested on: CCRF-CEM leukemia
# [10] = tested on: MOLT-4 leukemia
# [11] = tested on: RPMI-8226 leukemia
# [12] = tested on: OVCAR-8 ovarian
# [13] = tested on: OVCAR-5 ovarian
# [14] = tested on: OVCAR-4 ovarian
# [15] = tested on: SK-OV-3 ovarian
# [16] = tested on: IGROV1 ovarian
# [17] = tested on: OVCAR-3 ovarian
# [18] = tested on: HS 578T breast
# [19] = tested on: NCI/ADR-RES ovarian
# [20] = tested on: SR leukemia
SMILES,growth [1],growth [2],growth [3],growth [4],growth [5],growth [6],growth [7],growth [8],growth [9],growth [10],growth [11],growth [12],growth [13],growth [14],growth [15],growth [16],growth [17],growth [18],growth [19],growth [20]
Cc1cc(Nc2ccc3c(c2)OCO3)c2cc3c(cc2n1)OCO3,22.5%,44.9%,47%,28.5%,59.7%,50.9%,19.5%,-1.69% (active),-7.98% (active),35.8%,-19.9% (active),25.7%,45%,81.4%,16.2%,-37.2% (active),-45.1% (active),-14.2% (active),-8.22% (active),–
CC(C)C1CCC(C)C(O)C1 (centres undefined),94.2%,102%,96.3%,89.3%,99.2%,104%,98%,92%,96.1%,113%,101%,99.1%,108%,108%,106%,104%,105%,93.5%,103%,–
O=C(N/N=C\c1ccc(Cl)cc1Cl)c1ccncc1,94.4%,101%,98.7%,90.7%,91.4%,105%,99%,95.8%,99.6%,94.5%,91.5%,101%,105%,106%,117%,96.3%,113%,123%,102%,–
O=C(O)Cc1ccccn1,106%,109%,112%,95.1%,105%,105%,93.9%,94.4%,101%,89.3%,102%,102%,101%,117%,104%,105%,114%,109%,111%,–
CC(=O)C1C(=O)C(=O)N(c2ccc(Cl)c(Cl)c2)C1=O (centres undefined),111%,92.1%,97.4%,95.2%,107%,97.8%,93.4%,118%,115%,91.5%,–,101%,–,88.5%,106%,98.6%,107%,103%,97%,91.2%
